EPAC1 antagonist – EPAC1 (human) antagonism; O95398; EPAC1 GEF assay, Rap1b-BODIPY-GDP exchange fluorescence; Potency, µM (doses to about 115 µM), usual class: inhibitors; 0.14% of 360,000 active; note: nearly all actives have a fitted effect of over 50% in size
BRCA1 expr up – BRCA1 expression activation; MCF7-BRCA1-FFLuc reporter, luminescence, 48 h; response scale: scaled: vehicle 0%, 10 µM genistein 100%; Potency, µM (top dose mostly 46.1 µM), usual class: activators; 1.1% of 380,000 active; note: nearly all actives have a fitted effect of over 80% in size
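Using MCF7 cells harboring a BRCA1 firefly luciferase reporter, plated 2 h before compound pinning, the screen measured luminescence after 48 h incubation. Responses were normalized to DMSO and 10 microM genistein, then fitted for concentration-effect.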
EPAC2 antagonist – EPAC2 (human) antagonism; Q8WZA2; EPAC2 GEF exchange of Rap1B-BODIPY-GDP, fluorescence; Potency, µM (doses to about 114 µM), hits mostly inhibitors; 0.18% of 360,000 active; AID 720708; note: nearly all actives have a fitted effect of over 45% in size
Target sequence (Q8WZA2 whole entry, looked up): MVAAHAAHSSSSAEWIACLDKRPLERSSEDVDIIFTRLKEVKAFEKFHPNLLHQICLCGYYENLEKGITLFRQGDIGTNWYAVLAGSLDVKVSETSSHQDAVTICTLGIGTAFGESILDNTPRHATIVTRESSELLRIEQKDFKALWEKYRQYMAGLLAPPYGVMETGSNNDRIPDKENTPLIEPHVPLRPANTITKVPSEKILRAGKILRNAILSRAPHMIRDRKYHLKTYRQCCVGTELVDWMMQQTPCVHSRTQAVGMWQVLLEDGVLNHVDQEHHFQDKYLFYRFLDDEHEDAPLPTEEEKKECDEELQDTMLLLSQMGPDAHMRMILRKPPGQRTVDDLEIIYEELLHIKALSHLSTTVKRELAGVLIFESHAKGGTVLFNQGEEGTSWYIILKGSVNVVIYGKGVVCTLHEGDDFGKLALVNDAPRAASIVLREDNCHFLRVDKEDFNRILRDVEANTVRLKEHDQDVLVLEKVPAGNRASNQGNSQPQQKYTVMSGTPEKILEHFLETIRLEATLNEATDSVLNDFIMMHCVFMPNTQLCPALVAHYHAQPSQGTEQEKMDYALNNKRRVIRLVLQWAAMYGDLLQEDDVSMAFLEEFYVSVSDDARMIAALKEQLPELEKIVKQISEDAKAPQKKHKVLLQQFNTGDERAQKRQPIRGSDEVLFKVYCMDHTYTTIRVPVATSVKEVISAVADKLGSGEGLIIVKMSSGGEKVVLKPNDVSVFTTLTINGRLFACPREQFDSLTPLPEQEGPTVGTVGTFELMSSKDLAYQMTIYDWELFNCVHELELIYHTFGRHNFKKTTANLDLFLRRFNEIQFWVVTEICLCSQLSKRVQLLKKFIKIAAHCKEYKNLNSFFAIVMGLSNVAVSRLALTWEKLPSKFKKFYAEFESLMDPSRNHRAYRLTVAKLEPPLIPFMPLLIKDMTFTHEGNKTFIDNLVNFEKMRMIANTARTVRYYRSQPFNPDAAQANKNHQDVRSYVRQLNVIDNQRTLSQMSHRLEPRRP
EPAC2 agonist – agonists of human EPAC2 (RAPGEF4); Q8WZA2; EPAC2 activation, biochemical qHTS; response scale: 100% = 6.5 mM cAMP response; Potency, µM (highest dose often 154 µM), usual class: activators; 0.079% of 360,000 active; note: nearly all actives have a fitted effect of over 50% in size
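Compounds were added across a concentration range to EPAC2 (100 nM), RAP1B-BODIPY-GDP (250 nM) and GDP (50 uM). After 5 min at room temperature, fluorescence was recorded at 5-min intervals for 30 min.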
EPAC1 ag – EPAC1 (human) agonism | 0.073% of 360,000 active | EPAC1 agonist qHTS, biochemical assay; response scale: 100% = response to 6.5 mM cAMP | Potency, µM (series often up to 154 µM), actives largely listed as activators | O95398; note: nearly all actives have a fitted effect of over 60% in size
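Normalized to 6.5 mM cAMP, activity reflects EPAC1-catalysed release of BODIPY-GDP from Rap1B, followed kinetically over 30 min at 480 nm excitation, 540 nm emission. Reaction contained 100 nM EPAC1, 250 nM Rap1B-BODIPY-GDP, 50 uM GDP.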
USP1-UAF1 inh – blocks the human USP1/UAF1 deubiquitinase complex; recombinant USP1/UAF1, Ub-Rhodamine cleavage fluorescence; Potency, µM (titrated, usually from 57.1 µM), most hits filed as inhibitors; 0.23% of 390,000 active; note: nearly all actives have a fitted effect of over 60% in size
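Step one: compound is pinned into 1nM USP1/UAF1 in HEPES pH 7.8 buffer with TCEP. Step two: 15 min room-temperature incubation. Step three: Ub-Rho (150nM final) starts cleavage, tracked by fluorescence over six one-minute reads.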
A number is an active result; . = inactive; ? = inconclusive; / = no result given. A selection: hits, their analogues and other compounds. The true share with any hit is near 1.4%. Calls come from the whole dose curve; as a rule, active = well fitted curve in the direction sought with a large enough effect; inconclusive = small, poorly fitted or top-dose-only effect, or another doubt; inactive = no such curve, though single readings can be large; an effect the other way counts as inactive or inconclusive.

SMILES	EPAC1 antagonist	BRCA1 expr up	EPAC2 antagonist	EPAC2 agonist	EPAC1 ag	USP1-UAF1 inh
COCCNC(=O)c1ccc2c(Cl)c3c(nc2c1)CCC3	.	5.01µM	.	.	.	.
COc1ccc(-c2cc(C(F)(F)F)n3ncc(-c4ccccc4)c3n2)cc1	/	/	/	/	/	.
Cn1c(=O)c2c(nc3n2CC(COc2ccccc2)O3)n(C)c1=O (stereo not given)	.	.	.	.	.	.
CC(C)NC(=O)C1(C)CSCC(=O)N1C1CC1 (stereo not given)	.	/	.	.	.	/
COc1cc(-c2cc(C(=O)Nc3c(Cl)cc(Cl)cc3Cl)c3ccccc3n2)cc(OC)c1OC	.	.	.	.	.	.
CN1/C(=C/C=C(C#N)C#N)C(C)(C)c2ccccc21	.	.	.	112µM	.	?
CN1OC[C@@H]2CN[C@H](c3cccc(-c4ccc(C#N)cc4)c3)C[C@@H]21	.	.	.	.	.	.
COC(=O)c1ccc(COC(=O)CNC(=O)c2ccc(OC)cc2)cc1	.	5.01µM	.	.	.	.
CC(C)c1ccc(OCC(=O)N2CCCCCC2)c(Br)c1	.	10µM	.	.	.	.
COc1ccc(CCNC(=O)Cn2ncc3c(=O)oc4ccccc4c32)c(OC)c1	/	.	/	/	/	?
CC(/C=N/NC(=O)CSc1ccccn1)=C\c1ccc(C(C)C)cc1	.	?	.	.	.	.
COc1ccc(C)cc1NC(=O)c1ccccc1NS(=O)(=O)c1ccc(Cl)s1	.	.	32µM	.	.	.
CCOc1ccc(OCc2ccc(C(=O)Nc3cccnc3)o2)cc1	.	.	.	.	.	.
CCSc1ccc(/C(N)=N/OC(=O)c2cccs2)cn1	.	10µM	.	.	.	.
CNc1cc(CSc2ccc(Cl)cc2)nc(C)n1	.	5µM	.	.	.	.
Oc1cc2ccccc2cc1-c1n[nH]c(=S)o1	79µM	.	.	.	.	.
O=C(O)c1cc(O)c2c(c1)[C@@H]([C@H]1c3cc(C(=O)O)cc(O)c3C(=O)c3c(O[C@@H]4O[C@H](CO)[C@@H](O)[C@H](O)[C@H]4O)cccc31)c1cccc(O[C@@H]3O[C@H](CO)[C@@H](O)[C@H](O)[C@H]3O)c1C2=O	35µM	.	?	.	.	?
COc1cccc(/C=N/Nc2nc3ccccc3[nH]2)c1OC	.	7.9µM	.	.	.	.
COc1ccc(CN(C)C(=O)c2[nH]c(C)c(C(C)=O)c2C)cc1F	.	.	.	.	.	.
O=C(c1ccc(F)cc1F)N1CCC(N2CCC(C(=O)N3CCOCC3)CC2)CC1	.	.	.	.	.	.
COC(=O)c1ccc(/C=N/Nc2nc3ccccc3[nH]2)cc1	.	3.2µM	.	.	.	.
CCCCCn1c(CNC(=O)c2ccc(F)cc2)nc2ccccc21	/	.	/	/	/	.
CC(Oc1ccc(Cl)cc1Cl)c1ccn[nH]1 (stereo not given)	.	.	45µM	.	.	.
COC(=O)C1=NN(c2ccc(C)cc2)C2(S1)SC(C(C)=O)=C(C)N2c1ccccc1 (stereo not given)	.	.	3.2µM	.	.	.
COc1ccc(CC(=O)Nc2c(C(=O)Nc3ccc(F)cc3)oc3ccccc23)cc1OC	/	.	/	/	/	.
SMILES	EPAC1 antagonist	BRCA1 expr up	EPAC2 antagonist	EPAC2 agonist	EPAC1 ag	USP1-UAF1 inh
CCOC(=O)c1csc(NC(=O)c2ccccc2)n1	.	4µM	.	.	.	.
O=C(Nc1ccccn1)C(=O)Nc1ccccn1	.	?	.	.	.	.
O=C(Nc1ccc(Cl)cc1)C1C2C=CC3(O2)C1C(=O)N(CCN1CCCCC1)C3C(=O)NC1CCCCC1 (stereo not given)	.	.	.	.	.	.
CCOC(=O)c1ccc(N2C(=O)C3C(/C=C/c4ccccc4)OC4(C(=O)c5ccccc5C4=O)C3C2=O)cc1 (stereo not given)	100µM	.	.	.	.	.
CCOC(=O)c1cc(-c2ccc(C)cc2)nn1Cc1ccccc1	/	10µM	/	/	/	.
CC(C)Cn1cnc2c(SCc3ccccc3F)nc(N)nc21	.	5.62µM	.	.	.	.
CC(C)(C)c1ccc(C(=O)C[n+]2ccccc2Cl)cc1	/	7.94µM	/	/	/	/
O=C(c1ccccc1)c1ccc(O)cc1O	.	.	.	100µM	100µM	28.2µM
COc1ccc(OC)c(NC(=O)C(C)Oc2ccc(Br)cc2)c1 (stereo not given)	.	.	13µM	.	.	.
CN(C)C(=O)c1cc(C(=O)c2ccc(C(F)(F)F)cc2)c[nH]1	.	10µM	.	.	.	.
Cc1ccc(NC(=O)Cn2nnc3ccccc32)cc1	.	8.9µM	.	.	.	.
COc1ccc(/C=C2\SC(=O)N(CCC(=O)Nc3ccc(S(=O)(=O)Nc4nccs4)cc3)C2=O)cc1	.	.	.	.	.	.
CCOC(=O)C(C)Sc1ncnc2c1nnn2-c1ccc(F)cc1 (stereo not given)	.	.	20µM	.	.	.
COc1ccc(-c2csc(N(C)C(=O)c3cccs3)n2)cc1	.	10µM	.	.	.	.
CN(C)c1ccc(C=c2c3cc(O)ccc3n3c2cc(-c2ccccc2)[n+]3C)cc1	.	.	.	.	.	28µM
CCc1ccc(NC(=S)NC(=O)CC(C)C)cc1	.	6.3µM	.	.	.	.
N#C/C(=C/c1ccccc1)C(=O)NCc1ccccc1	.	.	.	.	.	.
Cc1ccc(NC(=O)COc2cccc(/C=C3\SC(=S)N(CCC(=O)O)C3=O)c2)cc1Cl	50µM	.	.	.	?	?
O=C(Cn1cc(C(F)(F)F)cc(Cl)c1=O)NCc1ccc(F)cc1	.	11µM	.	.	.	.
COc1cccc2c1C(=O)c1c(O)c3c(c(O)c1C2=O)C[C@@](O)(C(=O)CO)C[C@@H]3O[C@H]1C[C@H](N)[C@@H](O)[C@H](C)O1	.	.	.	.	.	28µM
O=C(NCCC(=O)N1CCCCC1)c1ccc(Br)cc1	.	10µM	.	.	.	.
O=C(Cn1cc(C(F)(F)F)cc(Cl)c1=O)NCCc1ccc(Cl)cc1Cl	.	.	.	.	.	.
Cc1ccc(C)c(-n2c3nc(=O)[nH]c(=O)c-3cc3cc([N+](=O)[O-])ccc32)c1	56µM	.	.	.	.	?
CCCCc1nc(SCCOC)c2c(=O)n(C)c(=O)n(C)c2n1	.	.	18µM	.	.	.
O=C(CSc1nc2ccccc2s1)CSc1nc2ccccc2s1	.	.	.	.	.	?
COc1ccc(/C=C2/SC(=S)N(c3ccc(S(=O)(=O)Nc4nccs4)cc3)C2=O)cc1	71µM	.	.	.	.	?
Nc1nnc(-c2ccc(Cl)cc2Cl)s1	.	10µM	.	.	.	.
Cc1cc(Br)c(NC(=O)C(C)Sc2nnnn2C)c(Br)c1 (stereo not given)	.	.	.	.	.	.

Screens deposited in PubChem by National Center for Advancing Translational Sciences (NCATS).
